Assay outcomes as filed in PubChem BioAssay.
The list is not random: actives were taken first. Their share in the collection is about 5.4%.
SMARCA2 act: activators of SMARCA2 function | 370,000 compounds, 1% hits | activation, % at 9.1 µM | MG213 cells, MMTV-luciferase reporter, dexamethasone, overnight | AID 652017; in the data active means activation above about 7.8%;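 further: 0% = vehicle wells and 100% = reference activator wells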
PfM18AAP inh: PfM18AAP enzyme inhibition; 290,000 compounds, 1.2% hits; recombinant PfM18AAP, H-Glu-NHMec fluorogenic cleavage; inhibition, % at 7.35 µM;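 active means inhibition above the campaign mean inhibition over all tested compounds plus 3 SD, cut at about 28% in these data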;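 further: 0% = plate median of test compound wells and 100% = 2 mM ZnCl2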
beta cell repl: inducers of beta-cell replication in MIN6 cells | MIN6 cells proliferation, ATPlite luminescence, 48 h; cells starved in 0.2% serum; 100% = growth in 10% serum | proliferation, % at 10 µM | 330,000 compounds, 0.29% hits;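 active means compounds whose signal lies at least 3.5 SD above the mean of all wells on their plate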;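 further: 0% = DMSO-treated cells in low-serum medium and 100% = 10% serum control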
GASC-1 inh: human JMJD2C demethylase inhibition; AID 2099; Q9H3R0; GST-JMJD2C(1-420) H3K9me3 demethylation, DELFIA europium; inhibition, % at 2.35 µM; 330,000 compounds, 0.069% hits;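 active means more than half of a compound's replicate wells show inhibition beyond 50%, single wells judged on their own value; inconclusive means some, but no more than half, of replicates pass 50% inhibition; inactive means no replicate passes 50% inhibition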;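 further: signal counts dimethyl H3K9 product captured on neutravidin plate; 0% = median of DMSO wells and 100% = 0.3 times that DMSO median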
Target sequence (Q9H3R0 1-420 limits assumed): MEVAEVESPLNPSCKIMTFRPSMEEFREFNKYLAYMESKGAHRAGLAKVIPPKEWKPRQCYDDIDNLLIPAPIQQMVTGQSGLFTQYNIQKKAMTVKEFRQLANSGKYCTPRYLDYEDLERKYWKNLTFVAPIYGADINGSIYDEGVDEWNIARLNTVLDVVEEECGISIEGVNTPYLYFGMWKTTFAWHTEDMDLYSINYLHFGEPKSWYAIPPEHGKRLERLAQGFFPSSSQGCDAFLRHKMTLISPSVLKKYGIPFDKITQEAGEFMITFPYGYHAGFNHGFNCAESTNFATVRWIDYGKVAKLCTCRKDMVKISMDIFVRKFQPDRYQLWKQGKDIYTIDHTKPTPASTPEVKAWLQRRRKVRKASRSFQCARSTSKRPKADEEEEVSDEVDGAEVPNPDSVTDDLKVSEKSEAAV
ALR inh: human ALR oxidase inhibition via reduced H2O2; AID 485317; purified ALR, DTT oxidation, H2O2 HRP-luminol luminescence; P55789; 290,000 compounds, 3.8% hits; inhibition, % (concentration not given with the values);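 active means mean replicate inhibition above about 79%, with every replicate also reaching it, limit read from the data; inconclusive means only one of the two criteria met; inactive means mean below limit and not every replicate reaching it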
Target sequence (P55789 whole entry, looked up): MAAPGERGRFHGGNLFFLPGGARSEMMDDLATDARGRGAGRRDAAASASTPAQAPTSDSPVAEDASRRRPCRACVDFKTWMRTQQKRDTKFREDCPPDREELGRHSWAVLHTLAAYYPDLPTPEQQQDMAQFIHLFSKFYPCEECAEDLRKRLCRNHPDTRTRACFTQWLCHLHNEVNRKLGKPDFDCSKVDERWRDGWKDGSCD
Granule exo inh: blocks lytic granule exocytosis | TALL-104 LAMP-1 surface exposure, flow cytometry; cells stimulated with thapsigargin and PMA | inhibition, % at 10 µM | 360,000 compounds, 0.66% hits | AID 651702;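 active means inhibition above about 55%, limit read from the data; inconclusive means no clear call, values can overlap the other calls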
SMARCA2 act conf: SMARCA2 activation, confirmation screen; shares compounds with SMARCA2 act; MG213 cells, MMTV-luciferase with dexamethasone, luminescence, overnight; MG213 cells expressing E1A, Rb sequestered; DMSO wells 0%, reference activator 100%; activation, % at 9.1 µM; 3,500 compounds, 30% hits; AID 652260;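 active means activation above its plate's cutoff, the mean activation of tested wells plus 3 SD, cut at about 7.9% in these data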
VP16 Luc act: activates GAL4-VP16 luciferase, flagging SMARCA2 activator hits. activation, % at 9.1 µM. HEK293 GAL4-VP16 pG5luc reporter, luciferase luminescence; scaled: DMSO wells 0%, SAHA wells 100%. 3,500 compounds, 41% hits. shares compounds with SMARCA2 act;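 active means activation above the solvent-only control well mean plus 3 SD, averaged across control plates, cut at about 5.2% in these data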
Active calls of the source: *; u = inconclusive; x = not tested or not shown.

SMILES | SMARCA2 act | PfM18AAP inh | beta cell repl | GASC-1 inh | ALR inh | Granule exo inh | SMARCA2 act conf | VP16 Luc act
c1ccc2c(c1)CCN(C1=Nc3cccc4cccc1c34)C2 | 12* | 1 | -2 | x | x | 1 | 4 | 3
N#CC1(c2ccc(NC(=O)c3ccccc3F)cc2)CCCC1 | 9.5* | 6 | -3 | -3 | 71 | -4 | 9.3* | 8.6*
COc1cccc(C(=O)Nc2ccc3ccccc3c2)c1 | 2 | -8 | -3 | -2 | -6 | -3 | x | x
Cc1cc(N2CCCC2)nc2ccc(NC(=S)NCCCN3CCC(C)CC3)cc12 | 12* | -6 | -6 | 1 | 70 | 30 | 19* | 1
C(=C\n1nnc2ccccc21)/c1ccccn1 | 8.7* | x | 0 | 6 | x | -2 | 8 | 10*
c1ccc(Nc2nc3ccccc3o2)cc1 | 13* | 10 | -5 | 1 | -14 | -1 | 6 | 8.4*
C=CCN1C[C@@H](COCc2ccccc2)OCCS1(=O)=O | -5 | x | x | x | x | x | x | x
CSC1=NCCN1C(=O)c1ccc2c(c1)OCO2 | -3 | -8 | -2 | -8 | -1 | -2 | x | x
Cn1c(=O)oc2ccc(S(=O)(=O)Nc3ccc(Cl)cc3[N+](=O)[O-])cc21 | -3 | x | x | x | x | x | x | x
CCOc1ccc(N2C(=O)CC(SCCN)C2=O)cc1 (stereo unspecified) | 14* | -45 | -4 | 1 | -19 | 0 | 7.8* | 9.6*
O=C(OCc1cn([C@H]2CN(C(=O)C3CCCCC3)[C@@H](c3ccccc3)C[C@@H]2O)nn1)c1ccccc1 | 0 | x | x | x | x | -2 | x | x
CCn1c(SCC(=O)c2ccc(F)cc2)nnc1-c1ccoc1C | 9.6* | 0 | -1 | 3 | -4 | -2 | 4 | 2
CCCCc1ccc(NC(=O)CC(C)C)cc1 | 9.7* | -5 | -2 | -11 | 2 | 8 | 4 | 4
Cc1cc(OCc2cn3cccnc3n2)ccc1Cl | 8.4* | 7 | 0 | 24 | x | -3 | 8.5* | 5.6*
O=C(O)c1ccc(/C=C2\CCCc3c2nc2ccccc2c3C(=O)O)cc1 | 1 | 1 | 0 | -1 | -12 | 24 | x | x
NC(=S)N/N=C/c1ccc(-c2ccc(Cl)c(Cl)c2)o1 | 2 | 12 | -6 | 5 | 72 | 27 | x | x
O=C(CSc1nnc(-c2ccccn2)o1)Nc1ccccc1Cl | 8.0* | 6 | -4 | -12 | 99* | -6 | 13* | 12*
COc1cc(F)ccc1-c1csc(C(C)(NC(C)=O)c2ccccc2)n1 (stereo unspecified) | -5 | x | x | x | x | -3 | x | x
CC(=O)c1ccc(OCCCC(=O)OCc2nnc(-c3ccc(Cl)cc3)o2)cc1 | 8.3* | 3 | -3 | -2 | -17 | 1 | 8.4* | 0
Cc1cccc(NC(=O)Nc2nnc(N3CCCCC3C)s2)c1C (stereo unspecified) | 8.0* | 4 | -1 | -5 | 5 | 12 | -2 | 2
CC(=O)Nc1ccc(C)cc1 | 3 | x | -2 | 11 | 9 | 2 | x | x
O=C(N/N=C/c1ccc(Cl)cc1Cl)c1ccc(-n2cnnn2)cc1 | 3 | x | 3 | 0 | 1 | -5 | x | x
Nc1nc(Nc2ccccc2F)sc1C(=O)c1ccccc1 | 8.2* | 3 | 4 | -14 | 28 | -6 | 13* | 6.9*
O=Cc1ccc2noc(-c3ccc(Cl)cc3)c2c1 | 17* | 10 | -3 | 14 | 11 | 2 | 11* | 3
Cn1c(N)c(C(=O)COC(=O)CCCN2C(=O)c3ccccc3C2=O)c(=O)n(C)c1=O | -2 | 1 | -3 | -23 | -5 | 2 | x | x
SMILES | SMARCA2 act | PfM18AAP inh | beta cell repl | GASC-1 inh | ALR inh | Granule exo inh | SMARCA2 act conf | VP16 Luc act
Cc1cc(C)nc(N2CCC(C(=O)N(C)CCc3ccccn3)CC2)n1 | 4 | x | x | x | x | x | x | x
O=C(Nc1ccccn1)c1ccc2c(c1)OCCO2 | 11* | -10 | -4 | -15 | 0 | -3 | 6 | 6.0*
COc1ccc(C(=O)C=Cc2ccc3c(c2)OCO3)cc1OC | 10* | x | x | x | x | -3 | 12* | 0
CN(CCc1ccccc1)c1cc2c(c3c1ccn3C)C1CCC2C1 (stereo unspecified) | -5 | x | x | x | x | -2 | x | x
COC(=O)Cn1cnc2ccccc2c1=O | 1 | -4 | -3 | -9 | -1 | 1 | x | x
CC(C)NC(=O)OC[C@H]1O[C@H](C#Cc2ccc(C(C)(C)C)cc2)C=C[C@H]1O | -4 | x | x | x | x | x | x | x
O=C(NCc1ccccc1)C(=O)Nc1cccc(C(=O)O)c1 | 13* | -11 | -3 | 0 | -3 | -5 | 10* | 11*
CC1=CC2=NC(=O)/C(=C\c3ccc(-c4ccc(Cl)cc4)o3)C(=N)N2O1 | 0 | -1 | x | x | x | x | x | x
O=C(CCCc1ccncc1)c1ccccc1 | 8.2* | x | x | x | x | -4 | 3 | 6.9*
CN(C)CCNC(=O)c1ccc(COc2ccc(Cl)cc2Cl)cc1 | 8.0* | 5 | -6 | 25 | 5 | 1 | 10* | 1
N#Cc1cccc(C(=O)N2CCC(Oc3cccnc3)CC2)c1 | 2 | x | x | x | x | x | x | x
Cn1c(-c2cccc([N+](=O)[O-])c2)cnc1NCc1cccc([N+](=O)[O-])c1 | 0 | 9 | -3 | 14 | 66 | 3 | x | x
Brc1ccccc1OCCCCCN1CCOCC1 | 10* | 0 | 1 | 1 | -3 | -1 | 1 | 5
CCCCCn1nnnc1C1(C)CCSCC(=O)N1Cc1ccco1 (stereo unspecified) | 8.4* | x | x | x | x | x | -1 | -1
C=COC(=O)CSc1nc(-c2cccs2)ccc1C#N | 8.3* | 12 | -2 | -12 | -5 | -1 | 6 | 9.3*
NC(=O)c1sc2nc3c(cc2c1N)CCCCCC3 | 11* | 10 | -1 | 15 | 12 | -10 | 0 | 2
COc1ccc(NC(=O)Nc2ccc3nonc3c2)cc1 | 3 | 3 | -1 | -20 | -2 | -1 | x | x
O=C(N=C1N(Cc2ccccc2)[C@@H](Cc2ccccc2)[C@]2(C=C3CCCCC3n3c(=O)n(-c4ccccc4)c(=O)n32)N1C(=O)OCc1ccccc1)c1ccccc1 (stereo partly specified) | 1 | x | x | x | x | x | x | x
Cc1cc(SCC(=O)Nc2ccc(O)cc2)n2ncc(-c3ccccc3)c2n1 | 4 | 3 | -5 | 4 | -8 | 11 | x | x
CC(=O)Nc1cc(-c2ccc(F)cc2)[nH]n1 | 11* | 6 | -2 | 0 | 26 | -4 | 0 | 1
